# In the library only some 1.6% were active in any assay of this set; here they are far more common.
# KCNQ2 pot: potentiators of rat KCNQ2 potassium channel | hit rate 0.54% among 310,000 | CHO-K1 KCNQ2, FluxOR thallium flux fluorescence; hits give high values | AID 2239 | B-score at 10 µM;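 active = fluorescence ratio B-score at least 3 SD of library B-scores, with initial fluorescence B-score within 3 of them, cut at about 5.3 in these data; same plate scores as AID 2156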;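 note: B-score of peak minus minimum over baseline fluorescence ratio after K+ and Tl+ stimulus; positive B-score means potentiation of KCNQ2 with more thallium influx and brighter signal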
# Target sequence (O88943 whole entry, looked up): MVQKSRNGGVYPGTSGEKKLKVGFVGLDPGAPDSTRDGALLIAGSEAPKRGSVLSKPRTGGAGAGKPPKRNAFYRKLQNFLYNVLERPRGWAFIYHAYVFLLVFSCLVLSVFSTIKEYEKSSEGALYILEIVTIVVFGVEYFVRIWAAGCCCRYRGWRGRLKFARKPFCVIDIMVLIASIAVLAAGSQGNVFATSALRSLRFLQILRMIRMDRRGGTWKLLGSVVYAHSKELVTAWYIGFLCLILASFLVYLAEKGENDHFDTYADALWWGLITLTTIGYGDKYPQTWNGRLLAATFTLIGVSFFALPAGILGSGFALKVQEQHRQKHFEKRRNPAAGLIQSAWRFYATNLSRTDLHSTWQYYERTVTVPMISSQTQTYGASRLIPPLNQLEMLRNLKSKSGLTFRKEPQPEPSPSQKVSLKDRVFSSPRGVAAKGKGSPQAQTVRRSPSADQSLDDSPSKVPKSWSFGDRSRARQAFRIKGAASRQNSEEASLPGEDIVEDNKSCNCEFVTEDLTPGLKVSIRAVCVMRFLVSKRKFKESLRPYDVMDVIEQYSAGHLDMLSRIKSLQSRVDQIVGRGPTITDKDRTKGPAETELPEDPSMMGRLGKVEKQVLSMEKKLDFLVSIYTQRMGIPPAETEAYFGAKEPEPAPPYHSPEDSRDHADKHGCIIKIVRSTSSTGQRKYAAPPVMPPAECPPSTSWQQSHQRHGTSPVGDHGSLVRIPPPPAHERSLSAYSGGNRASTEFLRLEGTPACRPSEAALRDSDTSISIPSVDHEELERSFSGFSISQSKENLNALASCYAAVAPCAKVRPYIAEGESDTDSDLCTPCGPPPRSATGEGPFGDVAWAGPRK
# KCNQ2 inh: inhibitors of rat KCNQ2 potassium channel. CHO-K1 KCNQ2, FluxOR thallium flux, 20 min; hits give low values. B-score at 10 µM. hit rate 1.1% among 310,000. AID 2156;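 active = fluorescence ratio B-score at most minus 3 library SDs, with starting brightness B-score within 2 library SDs, cut at about -5.5 in these data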
# * hit, by the source's call; i = inactive; . = no result given.
SMILES,KCNQ2 pot,KCNQ2 inh
CCOc1cc(CNCCSc2nnnn2C)cc(Br)c1OCc1ccccc1F,0.49,i
O=C(NCCC(=O)N1CCC2(CC1)NCCc1[nH]cnc12)c1ccc(Br)cc1,1,i
Cc1ccccc1N(CC(=O)NC1CCCC1)C(=O)c1oc(C(C)(C)C)cc1C,.,i
Cc1ccc(N(CC(O)CN2CCCCC2)S(=O)(=O)c2ccc(C)cc2)cc1 (stereo not drawn),.,i
Cc1ccc(NC(=O)c2ccccn2)c(Br)c1,.,i
CC(C)CNC(=S)NC(=O)c1ccc(Cl)cc1Cl,0.02,i
Cc1ccccc1NS(=O)(=O)c1ccc(C(=O)NCC(c2ccco2)N2CCCCC2)cc1 (stereo not drawn),-6.7,-6.7*
COc1ccc(-c2csc(N3CCN(c4cc(C)nc5ccccc45)CC3)n2)cc1OC,-6.3,-6.3*
CN(C)CCNC(C(=O)Nc1cc(Cl)cc(Cl)c1)c1ccccc1 (stereo not drawn),.,i
Cc1ccc(S(=O)(=O)NC2c3cccc4cccc(c34)C2Sc2nc(C)cc(C)n2)cc1 (stereo not drawn),-6.4,-6.4*
O=C(Nc1ccc2ccccc2c1)C(c1ccccc1)C1CCCC1 (stereo not drawn),-5.7,-5.7*
OC(c1ccc(F)cc1)(C1CCCCC1)C(CN1CCOCC1)c1ccccc1 (stereo not drawn),-5.7,-5.7*
Cc1ccccc1NC1=NC(=S)N(c2ccccc2)C12CCOC(C)(C)C2 (stereo not drawn),0.22,i
CCc1nc(SCC(=O)Nc2ccccc2OC)c2c(C)c(C)sc2n1,-5.8,-5.8*
COc1ccc(OCCSc2nnc(CC(=O)Nc3cccc(Cl)c3Cl)n2C)cc1,-8.1,-8.1*
CCN(CC)CCCNC(=O)c1oc2ccc(S(=O)(=O)N3CC(C)CC(C)C3)cc2c1C (stereo not drawn),.,i
COc1ccc(C2=NN(C(=O)CSc3ncccn3)C(c3ccc(C)cc3)C2)cc1 (stereo not drawn),1.9,i
COc1ccc(/C=N/c2sc3c(c2C#N)CCN(Cc2ccccc2)C3)c(O)c1,.,i
COC(=O)C1=C(C)N(CCc2ccccc2)C(=O)/C1=C\c1ccco1,-5.9,-5.9*
COc1ccc(N2CCC(CNC(=O)Nc3ccc(C)c(C)c3)C2)cc1 (stereo not drawn),1.2,i
Cc1sc2nc(-c3ccccn3)[nH]c(=O)c2c1-c1ccccc1,13*,i
CCN(CC)CCNc1nc(-c2ccccc2)nnc1C(F)(F)F,9*,i
Cc1nc(C(=O)Nc2cc(Cl)ccc2Cl)nn1-c1cc(OC(C)C)c(Cl)cc1Cl,-6.4,-6.4*
Cc1ccc(C(C(=O)NC2CCCCC2)N(Cc2cccnc2)C(=O)c2csnn2)cc1 (stereo not drawn),0.43,i
N#Cc1cc([N+](=O)[O-])c(-n2nnc3ccccc32)c([N+](=O)[O-])c1,-5.7,-5.7*
SMILES,KCNQ2 pot,KCNQ2 inh
O=C(Cn1nnc2ccccc21)NNC(=S)NC1CCCCC1,.,i
C=CCOc1c(CNc2ccc(S(N)(=O)=O)cc2)cccc1OC,1.4,i
Cc1cc(C)cc(NCc2cc3c(cc2[N+](=O)[O-])OCO3)c1,-6.2,-6.2*
CC(=O)NCC1CCCN(C(=O)c2ccc(OC3CCN(Cc4ccccn4)CC3)cc2)C1 (stereo not drawn),0.08,i
Cc1cc(C)n(CC(=O)NNC(=O)C2CC(=O)N(Cc3ccccc3Cl)C2)n1 (stereo not drawn),1.7,i
CCCC[C@@H]1C[C@H]1[C@@H](NC(=O)c1ccco1)c1ccc(Cl)cc1,.,i
CN(Cc1nc(Cc2cccc(F)c2)no1)CC1CCOCC1,0.05,i
COc1ccc(-c2[nH]n(-c3ccc([N+](=O)[O-])cc3)c(=O)c2C=NCCN2CCNCC2)cc1,.,i
O=C(Nc1cccc(F)c1)Nc1ccnn1C1CCN(C(=O)c2cscn2)CC1,.,i
COc1ccc(C(CCNCc2ccc(N(C)C)cc2)c2ccccc2OC)cc1 (stereo not drawn),.,i
O=C(Nc1nc2ccc(Cl)cc2s1)C1CC1,0.82,i
COC(=O)C1=C(C)N(Cc2ccccc2)C(=S)N[C@H]1c1cccc(F)c1,.,i
O=[N+]([O-])c1ccc2c(c1)C=C1CCCCC1(N1CCCCC1)O2 (stereo not drawn),-5.7,-5.7*
C=CCSc1nc2ccccc2c(=O)n1C1CCOC(C)(C)C1 (stereo not drawn),-6,-6*
N#Cc1nc(COc2cccc(Cl)c2)oc1N1CCN(c2ccccc2)CC1,.,i
CC(=O)c1cccc(NC(=O)c2ccccc2N(C)S(=O)(=O)c2ccc(C)cc2)c1,.,i
O=[N+]([O-])c1cccc(S(=O)(=O)N2CCN(c3ccccn3)CC2)c1,2.1,i
Cc1cccc(OC(=O)Cn2c(C(F)(F)F)nc3ccccc32)c1,0.08,i
CSc1ccccc1NC(=O)CN(C)Cc1cccc(Cl)c1,.,i
Cc1ccc(NC(=O)CN(C)C(=O)c2ccccc2OCc2c(C)noc2C)cc1,.,i
